# Screens: PubChem, National Center for Advancing Translational Sciences (NCATS)
# Giardia killer: Giardia lamblia killing; activity change, % at 7.66 µM, hits read low; AID 540267; Giardia lamblia trophozoite viability; 0.15% of 340,000 active; in the data active = activity change below about -80%; inconclusive = between about -30% and that limit;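 note: parasites exposed to compound for two days anaerobically before the ATP read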
#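 Trophozoites 100 cells/well + cpd; 48 hrs, 37 deg C, anaerobic. ATPLite 1-Step added, 15-30 min RT, luminescence read (ATP-based viability).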
# Sfp inh: blocks B. subtilis Sfp PPTase activity. Biochemical Sfp PPTase activity, qHTS. Potency, µM, inactives show largest response in the series, negative = inhibition, actives largely listed as inhibitors. AID 1490. 3.5% of 310,000 active;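 note: the enzyme is Sfp with the accession as filed and its product quenches rhodamine fluorescence; potency is the fitted concentration of half-maximal effect; 0% = enzyme reaction without inhibitor and -100% = no enzyme wells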
#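 Sfp 15 nM + cpd, 15 min RT; start w/ rhodamine-CoA 5 uM, BHQ-2-YbbR 12.5 uM (final); 50 mM Hepes pH 7.6, 10 mM MgCl2, 0.01% NP-40, 0.01% BSA; read 525/598 nm at 0 and 30 min.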
# Coupling enz: counter-screen for Giardia aldolase inhibitors: coupling enzyme system | 0.67% of 290,000 active | activity change, negative = inhibition, % at 58.2 µM, hits read low | coupling enzyme system counterscreen, AmpLite Red fluorescence; in the data active = activity change below about -30%
#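 Final compound at 57.5 uM, incubated 10 min at RT with coupling enzyme reagent (glyceraldehyde-3-phosphate), then 20 min with substrate and AmpLite Red detection. Fluorescence read at 525/598 nm; tests interference with the coupling assay, not aldolase inhibition.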
# ELG1 DNA repair: inhibitors of ELG1-dependent DNA repair in HEK293T cells. HEK293T ELG1-luciferase reporter, luminescence, 16 h; DNA damage induced by 5-fluorouridine. Potency, µM (highest dose often 46.1 µM), for inactives: at the highest dose activity change, negative = inhibition, actives largely listed as inhibitors. 2.3% of 330,000 active. AID 504467; note: potency is the fitted concentration of half-maximal effect; nearly all actives have a fitted effect of over 55% in size
#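 Overnight (16 hr) co-exposure of 2,000 cells/well to 5-fluorouridine and compound at 37 °C preceded detection. Luciferase was quantified via ONE-Glo luminescence; loss of signal denotes inhibition.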
# Starred values were filed as active, the others as inactive; ? = inconclusive; / = not tested or not shown. Rows were chosen to be rich in hits. Some 5.5% of all compounds tested hit in one or more screens of this group. Unless noted, calls come from the whole dose curve; as a rule, active = well fitted curve in the direction sought with a large enough effect; inconclusive = small, poorly fitted or top-dose-only effect, or another doubt; inactive = no such curve, though single readings can be large; an effect the other way counts as inactive or inconclusive. Unless noted, % is set by controls: 0 for no effect and ±100 for the full control effect.
SMILES,Giardia killer,Sfp inh,Coupling enz,ELG1 DNA repair
O=C(O)Cc1ccc(Nc2cnn(C34CC5CC(CC(CC(=O)O)(C5)C3)C4)c(=O)c2Cl)cc1,-17,17%,-1,?
Cc1ccc(C)c(N2CCN(C(=O)C34CC5CC(C3)CC(n3nnc(C)n3)(C5)C4)CC2)c1,13,-14%,-2,21µM*
CCOC(=O)c1sc2nc(C)nc(NCc3ccc(Cl)cc3)c2c1C,-18,-13%,-1,12µM*
CCCn1c(-c2ccc(F)cc2)nc2c(NC(C)CCCN(CC)CC)nc(C)nc21 (stereo not given),/,2%,-1,/
O=C(Nc1ccc(F)cc1)c1ccc2c(=O)n3c(nc2c1)CCCCC3,9,10%,-1,?
CNC(=S)N/N=C(\C)c1ccc(N2CCOCC2)cc1,12,50µM*,0,?
CCn1ccnc1[C@@H]1C[C@H]2CN(Cc3cccc(Cl)c3)C(=O)[C@]23CCCN13,13,6%,2,11%
COc1ccc(OC)c(/C=N/NC(=O)CNC(=O)c2cccc3ccccc23)c1,2,13%,-34*,6%
CCOc1ccc(C(C)NC(=O)c2cc(=O)[nH]c3ccccc23)cc1OCC (stereo not given),4,11%,0,0%
COc1ccc(O[C@H]2C=C[C@@H](c3ccccc3)O[C@H]2COC(=O)N2CCCCC2)cc1,/,-7%,-2,/
Cc1cccc(C)c1NC(=O)NC1(C(=O)NCc2ccncc2)CCCCC1,1,31%,-2,-1%
CN1C(=O)/C(=C\c2ccccc2)Sc2ccc(C(=O)N3CCN(c4ccccn4)CC3)cc21,/,-6%,0,-23%
Cc1oc2c(c1C(=O)c1ccccc1)C(=O)C(=O)c1ccccc1-2,-1,50µM*,-78*,?
CNC(=O)CSc1nc2nc(C)cc(C)n2n1,31,-6%,0,1%
CC1(C)CC(=O)C(C(c2ccco2)C2C(=O)CC(C)(C)CC2=O)C(=O)C1,-15,50µM*,0,21%
CC1CCCCN1C(=O)CN1C(=O)CSc2ccc(S(=O)(=O)N3CCOCC3)cc21 (stereo not given),-6,7%,-2,23%
COc1ccc(-c2nc(CS(=O)CC(=O)NC(C)CCc3ccccc3)c(C)o2)cc1OC (stereo not given),-15,2%,1,18µM*
CCOc1ccccc1C(=O)N[C@H](C(=O)OCc1cc([N+](=O)[O-])cc2c1OCOC2)C(C)C,11,-6%,0,21µM*
COc1ccc(CCNC(=O)c2ccccc2NC(=O)C2=C(C)OCCS2)c(OC)c1,-21,8%,-4,18µM*
O=C(Nc1ccc(S(=O)(=O)N2CCCC2)cc1)c1ccc2c(=O)n3c(nc2c1)CCCCC3,5,1%,-1,10µM*
O=C(CSc1ncccc1C(=O)Oc1ccccc1Cl)Nc1ccccc1Cl,-10,/,/,/
C[N+]1(CCN2C(=O)C3CC=C(Cl)CC3C2=O)CCOCC1 (stereo not given),16,-3%,5,16%
CCOCCCNC(=O)/C(C#N)=C/c1ccc(-c2ccc(S(=O)(=O)N3CCOCC3)cc2)o1,35,?,1,?
N#Cc1cc2c(nc1SCc1ccccc1)CCC2,22,12%,-1,?
CCN(CC)S(=O)(=O)c1ccc2c(c1)nc(SCC(=O)N(C)C1CCS(=O)(=O)C1)n2CC (stereo not given),1,/,/,-19%
SMILES,Giardia killer,Sfp inh,Coupling enz,ELG1 DNA repair
COc1ccccc1N(C)S(=O)(=O)c1ccc(C(=O)Nc2cccc(Br)c2)cc1,6,/,/,18µM*
CCOC(=O)c1[nH]c(C)c(C(=O)NCC2CCCO2)c1C (stereo not given),4,-29%,5,0.73µM*
CC(=O)c1ccc(NC2=C(N3CCOCC3)C(=O)c3ccccc3C2=O)cc1,-8,-6%,-30*,?
C/C(=C\c1ccc(Cl)cc1)C(=O)c1c(C)cc(C)[nH]c1=O,-9,25%,0,?
O=c1ccc2c(OCCCCOc3ccccc3)c3ccoc3cc2o1,/,-7%,0,/
O=C(Nc1cccc([N+](=O)[O-])c1)N1CCCc2ccccc21,0,11%,1,?
O=c1/c(=C\c2ccc(O)cc2)sc2n1C(c1ccccc1)C(c1ccccc1)=NN=2 (stereo not given),4,50µM*,5,7%
O=C(CSc1nnc2scc(-c3ccccc3)n12)Nc1nsc(-c2ccccc2)n1,7,32µM*,3,9.2µM*
Cc1ccc(-c2csc(NC(=O)Cc3ccc(F)cc3)n2)o1,14,13µM*,1,-20%
Cc1ccccc1C1CC(=O)Oc2ccc(O)cc21 (stereo not given),/,126µM*,-2,/
O=C(NCc1ccccn1)C(=O)NCc1ccccn1,-7,56µM*,3,10%
Cc1ccc(C(=O)N/C(=C\c2ccco2)C(=O)NCCN2CCOCC2)cc1C,-4,15%,/,-4%
COc1ccc(NC(=O)CN(C)C(=O)c2c(C)nn(Cc3ccccc3)c2C)cc1,9,/,/,18%
C/C(=N\OCc1nc2ccccc2c(=O)n1/N=C/c1cc([N+](=O)[O-])ccc1O)c1ccccc1,25,2%,-2,?
N#CCCN(C(=O)COC(=O)c1cc(S(=O)(=O)N2CCOCC2)ccc1Cl)c1ccc(F)cc1,-14,/,/,-13%
O=C(NNc1cccc(Cl)n1)Nc1cccc(Cl)c1,12,-20%,-2,?
CN(C)c1ccc(-c2noc(C3CCN(C(=O)Nc4ccc(Cl)cc4)CC3)n2)cc1,0,8%,-5,?
CC(C)OC(=O)C[C@H](NC(=O)OC(C)(C)C)c1ccccc1,/,-2%,2,/
CN(C(=S)Nc1ccccc1)c1ccccc1,-12,9%,4,2%
O=[N+]([O-])c1cc(S(=O)(=O)Nc2ccccc2)ccc1N1CCN(c2ccc(O)cc2)CC1,-29,56µM*,-15,0%
C=CCn1c(SCc2ccc(Cl)cc2)nc2cc(C(=O)N3CCC(C(N)=O)CC3)ccc2c1=O,58,-13%,1,8.2µM*
COc1cc(OC)cc(C(=O)NNC(=O)CNC(=O)c2cccs2)c1,3,/,/,-2%
COc1cccc(/C=N/Nc2cc(N3CCOCC3)ncn2)c1O,5,7%,0,12µM*
S=c1[nH]ncn1-c1ccccn1,4,22µM*,0,14%
CCN(C(=S)Nc1cc(S(=O)(=O)N2CCOCC2)ccc1Cl)c1cccc2ccccc12,-3,4µM*,-93*,3%
SMILES,Giardia killer,Sfp inh,Coupling enz,ELG1 DNA repair
CCCC(=O)N(c1ccc2oc(C)c(C(C)=O)c2c1)S(=O)(=O)c1ccc(C(=O)O)cc1,11,12%,12,-9%
CC(C)(C)[C@@H]1C=C(C(=O)Nc2ccccc2)O[C@H](OCc2ccc(CO)cc2)C1,5,-5%,-9,7.3µM*
O=S(=O)(c1ccccc1Cl)N1CCN(c2nc(-c3ccccc3)nc3ccccc23)CC1,10,/,/,/
C/C=C/C=C/C(=O)Nc1cccc(C2=NOC3(C2)C[C@H](C(N)=O)N(C(=O)CC(c2ccccc2)c2ccccc2)C3)c1 (stereo not given in full),/,40µM*,0,-20%
COc1ccc(-c2nc3cnc(OCc4ccccc4)nc3n(CCC#N)c2=O)cc1,/,21%,1,/
CC(Nc1nc(=S)nc(Nc2ccc(F)cc2)[nH]1)c1ccccc1 (stereo not given),19,45µM*,3,-21%
Cc1ccc(C)c(NC(=S)Nc2ncccc2C)c1,-9,?,-2,?
Cc1ccc(C)c(S(=O)(=O)N2CCN(C(=O)c3ccc(N4CCCC4)c([N+](=O)[O-])c3)CC2)c1,47,-2%,-3,21µM*
CC(/C=C/c1ccco1)=N/NC(=O)CNc1ccccc1C,-4,50µM*,0,5%
CCOC(=O)c1[nH]c2c(c1C)C(=O)CC(c1ccco1)C2 (stereo not given),-13,25µM*,-2,23%
